Consider eight molecules from PubChem BioAssay (EPA / NIEHS).

Structures are written as SMILES. Calls of active or inactive are those of the source. The calls were made as follows: active = hit-call score of the fitted dose curve at least 0.9, where 1 is the maximum; inactive = score below 0.9.

Experiment [1] can be described thus: ATG_CRE_CIS: Attagene CIS-FACTORIAL HepG2 Assay for human cAMP Responsive Element (CRE) binding protein 3 (AID 2282926). The settings on record: HepG2 CRE cis-reporter, Attagene multiplexed mRNA; actives raise or lower the signal. An outline of the steps:
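Endogenous transcription factor activity read via CRE-regulated reporter transcripts in transfected HepG2 cells. After 24 h exposure, RNA was reverse-transcribed, amplified, fluorescently labelled and sized by capillary electrophoresis; gain or loss fitted against DMSO.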

In experiment [2] the target is CCAAT/enhancer-binding protein beta (Homo sapiens) (UniProt P17676). Kind of experiment: ATG_C_EBP_CIS: Attagene CIS-FACTORIAL HepG2 Assay for human CCAAT/Enhancer Binding Protein (C/EBP) beta (AID 2282927). The note with it: HepG2 Attagene cis-factorial transcription factor reporter; actives raise or lower the signal. An outline of the steps:
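HepG2, transient MRTU transfection, 24 h treatment. RT-PCR plus CE fluorescence; DMSO negative control, bidirectional fit.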

Experiment [3] in a line: ATG_CMV_CIS: Attagene CIS-FACTORIAL HepG2 Assay for human CMV (Internal Marker) (AID 2282928).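 Also: endpoint acts as a background internal control marker rather than a target.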 The settings on record: HepG2 CMV promoter reporter, transcription factor profiling; actives raise or lower the signal. The method, boiled down: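 Reporter transcripts from transfected HepG2 cells are isolated after 24 h of chemical dosing, reverse-transcribed and amplified. Fragments labeled with 6-FAM are cut with HpaI and quantified by capillary electrophoresis; DMSO defines baseline.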

Experiment [4] is described as follows: ATG_DR4_LXR_CIS: Attagene CIS-FACTORIAL HepG2 Assay for human Liver X Receptor (LXR), DR4 submotif (AID 2282929). The settings on record: HepG2 Attagene DR4 cis-reporter, mRNA transcription; actives raise or lower the signal. An outline of the steps: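 Transiently transfected HepG2 liver cells; cis-regulated reporters; 24 h dosing. RT-PCR plus CE read-out of reporter mRNA. DMSO baseline, bidirectional curve fitting.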

For experiment [5], the target named is Aryl hydrocarbon receptor (Homo sapiens) (UniProt P35869). Kind of experiment: ATG_Ahr_CIS: Attagene CIS-FACTORIAL HepG2 Assay for human Aryl Hydrocarbon Receptor (Ahr) (AID 2282930). The note with it: HepG2 AhR cis-factorial reporter transcription; actives raise or lower the signal. An outline of the steps:
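Endogenous factor activity is tracked through cis-promoter reporter units transfected into HepG2 cells. Transcript levels at 24 h are read by fluorescent RT-PCR and capillary electrophoresis, with activity in either direction scored relative to DMSO.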

A short description of experiment [6]: ATG_AP_1_CIS: Attagene CIS-FACTORIAL HepG2 Assay for human Activator Protein 1 (AP-1) (AID 2282931). The note with it: HepG2 Attagene cis-factorial AP-1 reporter mRNA; actives raise or lower the signal. An outline of the steps: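 We transfected HepG2 cells transiently with a set of cis-regulated reporter transcription units, dosed them for 24 h, and quantified reporter mRNA via RT-PCR and capillary electrophoresis, scoring gain or loss of signal relative to DMSO.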

The nature of experiment [7]: ATG_AP_2_CIS: Attagene CIS-FACTORIAL HepG2 Assay for human Activator Protein 2 (AP-2) (AID 2282932). The note with it: HepG2 AP-2 cis-reporter, Attagene transcription factor profiling; actives raise or lower the signal. An outline of the steps:
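Read-out: fluorescent reporter mRNA via RT-PCR and capillary electrophoresis, 24 h post-dose in transiently transfected HepG2. Endogenous factors drive cis-promoter reporters; gain or loss of signal fitted bidirectionally against DMSO.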

A short description of experiment [8]: ATG_BRE_CIS: Attagene CIS-FACTORIAL HepG2 Assay for human Bone Morphogenetic Protein (BMP) Response Element (BRE) (AID 2282933). The note with it: HepG2 BMP response element reporter, Attagene transcription factor profiling; actives raise or lower the signal. The method, boiled down:
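Transient MRTU transfection of human HepG2 liver cells; 24 h compound treatment; total RNA isolated, reverse-transcribed, PCR-amplified, 6-FAM labelled, HpaI-cut, capillary electrophoresis. DMSO = negative control/baseline, bidirectional fit.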

Experiment [9] has as its target Transcription factor E2F1 (Homo sapiens) (UniProt Q01094). Kind of experiment: ATG_E2F_CIS: Attagene CIS-FACTORIAL HepG2 Assay for human E2F Transcription Factor 1 (AID 2282935). The settings on record: HepG2 Attagene cis-reporter, E2F reporter RNA transcripts; actives raise or lower the signal. The method, boiled down: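 Transient MRTU transfection of HepG2; 24 h compound exposure; RNA → oligo(dT) RT → PCR → FAM label → HpaI cut → CE fluorescence. Gain/loss of signal fit against DMSO.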

Experiment [10] is described as follows: ATG_E_Box_CIS: Attagene CIS-FACTORIAL HepG2 Assay for human Enhancer Box (E-box) (AID 2282936). The settings on record: HepG2 E-box cis-reporter transcription, actives raise or lower the signal. An outline of the steps:
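Transiently transfected HepG2, endogenous TF-driven reporters, 24 h dosing. Readout: RT-PCR plus capillary electrophoresis of fluorescent reporter fragments. Gain or loss of signal fitted bidirectionally against DMSO baseline.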

The nature of experiment [11]: ATG_M_61_CIS: Attagene CIS-FACTORIAL HepG2 Assay for M61 Transcription Factor (Internal Marker) (AID 2282937). The settings on record: HepG2 Attagene CIS-FACTORIAL M61 internal marker reporter; actives raise or lower the signal. The method, boiled down: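 Multiplexed reporter mRNA assay, HepG2 human hepatoma cells, 24 h treatment. Signal: FAM-labelled, HpaI-digested RT-PCR fragments by CE. Fit: bidirectional, baseline DMSO.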

A short description of experiment [12]: ATG_EGR_CIS: Attagene CIS-FACTORIAL HepG2 Assay for human Early Growth Response 1 (EGR1) (AID 2282938). The note with it: HepG2 Attagene CIS-FACTORIAL EGR reporter mRNA; actives raise or lower the signal. An outline of the steps: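 Multiplexed cis-reporter system in human hepatoma HepG2 cells, transiently transfected. Cells are dosed for 24 h; reporter transcripts are amplified, fluorescently tagged and sized by capillary electrophoresis, with DMSO as negative control.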

Experiment [13] in a line: ATG_M_19_CIS: Attagene CIS-FACTORIAL HepG2 Assay for M19 Transcription Factor (Internal Marker) (AID 2282939). The note with it: HepG2 Attagene CIS-FACTORIAL M19 internal marker reporter; actives raise or lower the signal. The method, boiled down: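 Transfect HepG2 with MRTU reporter library → dose chemical, 24 h → isolate total RNA, reverse-transcribe with oligo(dT) → PCR, 6-FAM label, HpaI cut (2 h, 37 C) → capillary electrophoresis. Bidirectional fit vs DMSO.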

A short description of experiment [14]: ATG_Ets_CIS: Attagene CIS-FACTORIAL HepG2 Assay for human Erythroblast Transformation Specific (ETS) (AID 2282941). The settings on record: HepG2 ETS cis-reporter transcription, actives raise or lower the signal. An outline of the steps:
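Bidirectional fit versus DMSO of reporter mRNA signal, detected by RT-PCR and capillary electrophoresis in HepG2 cells transiently transfected with cis-element reporters and dosed 24 h.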

Experiment [15] concerns the target Hepatocyte nuclear factor 3-beta (Homo sapiens) (UniProt Q9Y261). As to the kind of experiment: ATG_FoxA2_CIS: Attagene CIS-FACTORIAL HepG2 Assay for human Forkhead box A2 (FOXA2) (AID 2282942). The settings on record: HepG2 cis-reporter transcription factor activity, 24 h; actives raise or lower the signal. The method, boiled down: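 Multiplexed cis-element reporter assay in transiently transfected HepG2. Twenty-four hours post-dosing, RNA was reverse-transcribed, amplified, FAM-labelled, HpaI-digested and separated by CE. Activity gain or loss relative to DMSO.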

A short description of experiment [16]: ATG_FoxO_CIS: Attagene CIS-FACTORIAL HepG2 Assay for human Forkhead box O (FoxO) (AID 2282943). The settings on record: HepG2 Attagene cis-reporter, FoxO element, mRNA; actives raise or lower the signal. An outline of the steps: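 Transfected HepG2 reporter cells exposed to test chemical for 24 h; reporter RNA measured by reverse transcription, PCR and fluorescent capillary electrophoresis; curves fitted for increases and decreases against DMSO.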

A short description of experiment [17]: ATG_GATA_CIS: Attagene CIS-FACTORIAL HepG2 Assay for human GATA Binding Protein (AID 2282944). The note with it: HepG2 GATA cis-element reporter, Attagene multiplex mRNA; actives raise or lower the signal. The method, boiled down: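 Transient MRTU transfection, HepG2, 24 h compound exposure. Total RNA → oligo(dT) RT → PCR → 6-FAM primer extension → HpaI cut → CE. Bidirectional fit vs DMSO.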

Experiment [18] can be described thus: ATG_GLI_CIS: Attagene CIS-FACTORIAL HepG2 Assay for human Zinc Finger Protein GLI1 (AID 2282945). The settings on record: HepG2, Attagene cis-factorial reporter mRNA, GLI element; actives raise or lower the signal. An outline of the steps:
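Transiently transfected HepG2 cells report endogenous transcription factor activity via cis-element-driven reporter units. After 24 h compound exposure, reporter mRNA was measured by RT-PCR with capillary electrophoresis; bidirectional fitting against DMSO baseline.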

Experiment [19] in a line: ATG_ERE_CIS: Attagene CIS-FACTORIAL HepG2 Assay for Estrogen Response Element (ERE) (AID 2282940). The note with it: HepG2 ERE cis-reporter, Attagene RNA transcript; actives raise or lower the signal. An outline of the steps: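 Transient MRTU transfection of human HepG2; cis-element promoters; 24 h dosing; total RNA → RT (oligo dT) → PCR → 6-FAM primer extension → HpaI digest → CE fluorescence. Bidirectional fit, DMSO baseline.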

Transcription factor E2F1 (Homo sapiens), sequence (Q01094 whole entry, looked up): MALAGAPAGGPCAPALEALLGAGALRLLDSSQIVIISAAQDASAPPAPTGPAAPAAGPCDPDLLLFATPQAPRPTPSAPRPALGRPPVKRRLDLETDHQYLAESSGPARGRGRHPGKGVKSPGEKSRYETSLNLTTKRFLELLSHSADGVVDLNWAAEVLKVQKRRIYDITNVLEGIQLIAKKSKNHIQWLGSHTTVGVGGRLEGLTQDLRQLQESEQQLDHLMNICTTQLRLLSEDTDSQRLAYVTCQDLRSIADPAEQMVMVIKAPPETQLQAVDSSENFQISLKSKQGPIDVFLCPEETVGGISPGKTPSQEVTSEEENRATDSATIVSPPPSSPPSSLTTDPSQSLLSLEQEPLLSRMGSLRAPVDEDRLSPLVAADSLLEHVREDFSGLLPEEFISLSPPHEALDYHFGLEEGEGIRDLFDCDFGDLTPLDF
Hepatocyte nuclear factor 3-beta (Homo sapiens), sequence (Q9Y261 whole entry, looked up): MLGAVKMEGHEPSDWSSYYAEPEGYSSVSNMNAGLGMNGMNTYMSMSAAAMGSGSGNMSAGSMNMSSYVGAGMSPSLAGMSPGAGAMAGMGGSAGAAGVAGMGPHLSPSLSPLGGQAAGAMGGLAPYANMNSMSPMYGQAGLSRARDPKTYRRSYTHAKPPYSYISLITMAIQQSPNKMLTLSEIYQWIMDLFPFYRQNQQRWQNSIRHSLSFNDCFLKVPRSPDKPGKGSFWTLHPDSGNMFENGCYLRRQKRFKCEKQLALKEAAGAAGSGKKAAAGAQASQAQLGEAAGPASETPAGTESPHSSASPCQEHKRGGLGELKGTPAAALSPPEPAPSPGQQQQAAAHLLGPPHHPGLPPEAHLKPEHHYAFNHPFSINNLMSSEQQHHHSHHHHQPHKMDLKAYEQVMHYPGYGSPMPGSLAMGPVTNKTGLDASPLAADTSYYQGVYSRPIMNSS
CCAAT/enhancer-binding protein beta (Homo sapiens), sequence (P17676 whole entry, looked up): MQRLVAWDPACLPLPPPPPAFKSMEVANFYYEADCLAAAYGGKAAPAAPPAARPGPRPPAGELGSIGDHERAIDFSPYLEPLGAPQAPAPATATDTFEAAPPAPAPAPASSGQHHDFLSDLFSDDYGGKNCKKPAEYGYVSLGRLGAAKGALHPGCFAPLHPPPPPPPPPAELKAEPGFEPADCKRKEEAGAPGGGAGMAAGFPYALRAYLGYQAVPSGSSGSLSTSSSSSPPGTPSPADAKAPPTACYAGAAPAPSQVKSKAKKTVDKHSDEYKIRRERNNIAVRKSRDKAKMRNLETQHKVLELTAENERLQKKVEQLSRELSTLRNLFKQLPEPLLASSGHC
Aryl hydrocarbon receptor (Homo sapiens), sequence (P35869 whole entry, looked up): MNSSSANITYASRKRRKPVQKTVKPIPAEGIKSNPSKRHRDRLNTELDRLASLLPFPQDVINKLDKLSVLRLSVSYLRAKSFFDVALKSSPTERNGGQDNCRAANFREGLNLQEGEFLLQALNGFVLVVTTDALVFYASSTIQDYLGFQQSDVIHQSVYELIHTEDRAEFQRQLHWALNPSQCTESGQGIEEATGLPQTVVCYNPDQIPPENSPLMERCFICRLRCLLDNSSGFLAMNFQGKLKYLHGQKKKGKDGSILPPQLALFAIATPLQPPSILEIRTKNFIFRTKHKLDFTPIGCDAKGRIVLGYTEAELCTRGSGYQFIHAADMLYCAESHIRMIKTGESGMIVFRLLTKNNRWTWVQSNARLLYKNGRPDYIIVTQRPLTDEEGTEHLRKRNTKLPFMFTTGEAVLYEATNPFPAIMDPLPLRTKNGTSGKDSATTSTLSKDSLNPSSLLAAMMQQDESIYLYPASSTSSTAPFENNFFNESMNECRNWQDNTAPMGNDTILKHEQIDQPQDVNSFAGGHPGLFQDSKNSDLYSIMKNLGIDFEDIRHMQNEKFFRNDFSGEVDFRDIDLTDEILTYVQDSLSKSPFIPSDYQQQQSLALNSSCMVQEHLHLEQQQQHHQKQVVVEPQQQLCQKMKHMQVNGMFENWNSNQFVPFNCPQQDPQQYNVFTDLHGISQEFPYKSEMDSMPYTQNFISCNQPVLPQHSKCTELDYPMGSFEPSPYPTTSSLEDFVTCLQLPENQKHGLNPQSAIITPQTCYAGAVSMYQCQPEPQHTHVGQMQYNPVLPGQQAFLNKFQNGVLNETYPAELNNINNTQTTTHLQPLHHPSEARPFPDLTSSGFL

As to `O=c1[nH]nnc2ccccc12`, the molecule was classed as inactive in experiment [1], in [2], in [3], in experiment [4], in experiment [5] and in experiment [6]. Also, the outcome in experiment [7], in experiment [8], in experiment [9], in experiment [10], in experiment [11] and in [12] was inactive. The molecule was classed as inactive in experiment [13], in experiment [14], in experiment [15], in experiment [16], in [17] and in [18].

Regarding `CC1(C)[C@H](C(=O)OCc2cccc(Oc3ccccc3)c2)[C@@H]1C=C(Cl)Cl`, the call in [1], in experiment [2], in experiment [3], in experiment [4], in [5] and in experiment [6] was inactive. Further, the outcome in [7], in [8], in experiment [9], in experiment [10], in experiment [11] and in experiment [12] was inactive. Also, the molecule was classed as inactive in experiment [13], in [14], in experiment [15], in experiment [16], in [17] and in [18].

For `CC1=CCC(O)(C(C)C)CC1` (stereo not given), the molecule was called inactive in experiment [1], in [2], in experiment [3], in experiment [4], in experiment [5] and in experiment [6]. Also, the outcome in experiment [7], in experiment [8], in experiment [9], in [10], in [11] and in experiment [12] was inactive. Besides, the outcome in [13], in [19], in [14], in [15], in [16] and in [17] was inactive. In addition, in experiment [18], the result was inactive.

On to `CSc1nnc(C(C)(C)C)c(=O)[nH]1`, for which the call in experiment [1], in [2], in experiment [3], in experiment [4], in [5] and in [6] was inactive. Besides, the molecule was called inactive in experiment [7], in [8], in [9], in [10], in [11] and in experiment [12]. Moreover, the molecule was classed as inactive in [13], in experiment [19], in [14], in experiment [15], in experiment [16] and in experiment [17]. In experiment [18], the result was inactive.

In the case of `Clc1cccc(Cl)n1`, the call in experiment [1], in experiment [2], in experiment [3], in experiment [4], in experiment [5] and in experiment [6] was inactive. Also, the result in experiment [7], in experiment [8], in experiment [9], in [10], in experiment [11] and in experiment [12] was inactive. The molecule was called inactive in [13], in experiment [19], in experiment [15], in experiment [16], in experiment [17] and in [18].

The AC50 is the concentration at which the activity in the assay is half-maximal. Take `CCCCCCCCCCCCCCCC(=O)OC[C@H](O)[C@H]1OC(=O)C(O)=C1O`: the AC50 in experiment [1] was 29.3 µM (active); in experiment [2], 67.7 µM (active); in experiment [4] it was 76.2 µM (active); in [5] it was 78 µM (active); in [8], 9.68 µM (active). The molecule was called inactive in experiment [3], in experiment [6], in experiment [7], in experiment [9], in [10] and in experiment [11]. The result in experiment [12], in experiment [13], in experiment [19], in [14], in experiment [16] and in experiment [18] was inactive.

As for `O=C(COc1ccc(Cl)cc1)N1CCN(Cc2ccc3c(c2)OCO3)CC1`, the molecule was classed as inactive in experiment [1], in [2], in [4], in experiment [5], in experiment [6] and in experiment [7]. Besides, the molecule was called inactive in experiment [9], in [10], in experiment [11], in [13], in [19] and in [16]. For the same molecule, the outcome in experiment [17] and in [18] was inactive. For the same molecule, the values for the AC50 in [3], in experiment [8] and in experiment [12] were 24.9 µM (active), 93.6 µM (active) and 32.1 µM (active), respectively.

As to `Nc1ccc(F)c([N+](=O)[O-])c1`, the result in experiment [1], in experiment [2], in [3], in experiment [4], in [5] and in experiment [6] was inactive. In addition, the outcome in [7], in experiment [8], in experiment [9], in experiment [10], in [11] and in experiment [12] was inactive. In addition, the outcome in experiment [13], in experiment [19], in experiment [14], in [15], in experiment [16] and in [17] was inactive. In addition, the molecule was classed as inactive in experiment [18].
